These results are taken from PubChem BioAssay AID485344 (National Center for Advancing Translational Sciences (NCATS), 2010).

The campaign covered roughly 340,000 compounds. About 6,900 (2%) were called active. Rule as the data show it: active = inhibition above about 30%; inactive = below that, where a call was filed. Shown is part of a subset that was picked to be rich in actives.

The target of the experiment is D(2) dopamine receptor (Homo sapiens) (UniProt P14416). The experiment can be described thus: HTS Assay for Allosteric Antagonists of the Human D2 Dopamine Receptor: Primary Screen for Antagonists. Also: 0% is about no effect. Conditions: HEK293 TREx D2 cells, calcium flux, dopamine EC80; at 10 µM; stronger effect = higher value. A digest of the protocol: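 Calcium mobilization kinetics were recorded at 1 s intervals in tetracycline-induced HEK293 T-REx D2 cells, first for 180 s after compound addition and then 180 s after EC80 dopamine.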
D(2) dopamine receptor (Homo sapiens), sequence (P14416 whole entry, looked up): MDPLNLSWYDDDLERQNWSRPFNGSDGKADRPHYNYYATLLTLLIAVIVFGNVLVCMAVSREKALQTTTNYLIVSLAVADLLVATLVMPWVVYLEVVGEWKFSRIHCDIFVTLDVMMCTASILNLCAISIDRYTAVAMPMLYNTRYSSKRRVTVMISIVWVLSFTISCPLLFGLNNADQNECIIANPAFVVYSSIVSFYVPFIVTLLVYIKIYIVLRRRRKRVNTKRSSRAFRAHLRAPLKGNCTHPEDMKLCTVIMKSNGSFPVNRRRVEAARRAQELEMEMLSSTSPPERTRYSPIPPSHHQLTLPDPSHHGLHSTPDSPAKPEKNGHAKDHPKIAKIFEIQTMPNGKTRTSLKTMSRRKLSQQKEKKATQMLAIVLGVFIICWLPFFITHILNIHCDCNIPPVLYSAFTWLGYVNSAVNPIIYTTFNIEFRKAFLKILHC
On the technique in general: A change in cytosolic calcium serves as a functional read-out for many receptors and channels.
For `O=C(Nc1ccc(-c2nnc(-c3ccccc3)o2)cc1)C1CCCO1` (stereo not drawn), the inhibition is -12.9% (inactive).

In the case of `Nn1c(SCC(=O)NC(=O)NC2CCCC2)nnc1-c1ccccc1F`, the inhibition is 88.5% (active).

Regarding `CC1CCCCC1NC(=O)NC(=O)COC(=O)C1=NN(c2ccccc2)C(=O)CC1` (stereo not drawn), the inhibition is -16.5% (inactive).

As to `O=C(OCC(=O)N1CCN(C(=O)c2ccco2)CC1)c1ccc(Cl)c(Cl)c1`, the inhibition was 20.1% (inactive).

With `CCCn1c(N)c(C(=O)CSc2nnc3n2CCCCC3)c(=O)[nH]c1=O`, the inhibition was 3.63% (inactive).

On to `CCO[C@@H]1OC(C(=O)N2CCOCC2)=C[C@H](C)[C@H]1CCCO`, for which the inhibition was -3.13% (inactive).

In the case of `COc1ccc(CCNCc2c(-c3ccccc3)n(C)c3ccccc23)cc1`, the inhibition is 45.6% (active).

For `O=C(Cn1cc(-c2nnnn2-c2ccc(Cl)cc2)c(=O)c2ccccc21)c1ccccc1`, the inhibition is -5.55% (inactive).

For `COc1ccccc1CNC(=O)CCCNS(=O)(=O)c1cccc2nsnc12`, the inhibition was 42.4% (active).

Turning to `CCOc1ccc(S(=O)(=O)Nc2cccc(C(=O)NCC3(N4CCCCC4)CCCCC3)c2)cc1`, the inhibition is -9.84% (inactive).

Consider `Cc1ccc(Nc2nnc(SC(C)C(=O)NC3CC3)s2)cc1` (stereo not drawn), for which the inhibition was -31.5% (inactive).

Regarding `NS(=O)(=O)c1ccc(CNC(=O)c2cccc(Oc3ccccc3)c2)cc1`, the inhibition is 9.32% (inactive).

Take `COC(=O)C1CCN(C(=O)NC2CC(=O)N(c3ccc4c(c3)OCCO4)C2)CC1` (stereo not drawn): the inhibition was 10.2% (inactive).

Take `CCC[C@H]1CCCC/C=C\CCCC(=O)OCCN1C(=O)OC(C)(C)C`: the inhibition was -5.66% (inactive).

With `Cc1ccccc1N1CCN(CCCOc2ccc3c(C)cc(=O)oc3c2)CC1`, the inhibition is 109% (active).

On to `O=C(NCC1CCCO1)c1cc2c(s1)CCCC2` (stereo not drawn), for which the inhibition was 24.5% (inactive).

As to `COc1ccc(S(=O)(=O)N(CC(=O)N/N=C/c2ccccc2C(=O)O)c2ccccc2OC)cc1`, the inhibition is 1.95% (inactive).

Turning to `CCc1nnc(NC(=O)c2ccc(S(=O)(=O)NC3CCCCC3)cc2)s1`, the inhibition was -18.8% (inactive).

On to `CC1CN(C2CCN(C(=O)COc3ccccc3)CC2)CC(C)O1` (stereo not drawn), for which the inhibition is -12.1% (inactive).

For the compound `Cc1ccc(S(=O)(=O)NCCNC(C)c2ccc(Br)cc2)cc1` (stereo not drawn), the inhibition was -7.75% (inactive).

Regarding `O=C(CSc1nc(C2CC2)nc2ccccc12)Nc1ccc2c(c1)OCCO2`, the inhibition is 4.27% (inactive).

With `CSc1ncccc1C(=O)Nc1ccc2c(c1)OCO2`, the inhibition is -3.04% (inactive).

As for `COc1ccc(/C=C(\NC(=O)c2ccc(OC)c(OC)c2)C(=O)NCCc2c[nH]c3ccccc23)cc1`, the inhibition was -6.61% (inactive).

Consider `CSCCC(NC(=O)c1ccccc1)C(=O)N1CCCCCCC1` (stereo not drawn), for which the inhibition is -18.4% (inactive).

For `CCc1ccccc1OCC(=O)Nc1ccc(C)c(S(=O)(=O)N2CCCCCC2)c1`, the inhibition is -4.67% (inactive).

Consider `Cc1ccc(NC(=S)N(CCN(C)C)Cc2cccs2)cc1C`, for which the inhibition was 12.4% (inactive).

On to `Cc1ccc(C(C)(C)C)c(OCCCCN2CCCC2)c1`, for which the inhibition was 31% (active).

On to `O=C(COC(=O)Cn1[nH]c(=O)c2ccccc2c1=O)Nc1ncc(Cl)cc1Cl`, for which the inhibition was -24.9% (inactive).

Take `COCCNC(=O)C1CCN(C(=O)C2CC(=O)N(c3ccc(C)cc3)C2)CC1` (stereo not drawn): the inhibition was 30% (active).

In the case of `COc1ccc(Cc2nnc(NC(=O)c3ccc(OC)cc3OC)s2)cc1`, the inhibition is 2.14% (inactive).

As to `O=C(NCc1ccccc1CN1CCCC1)c1cccc(S(=O)(=O)Nc2ccc(F)cc2)c1`, the inhibition is 61.7% (active).

With `O=S(=O)(Nc1ccc(-n2cnnn2)cc1)c1ccc(Cl)cc1`, the inhibition was -3.4% (inactive).

In the case of `Cc1ccsc1C(=O)NCCc1ccco1`, the inhibition was 11.7% (inactive).

For `CCCN(CC1CC1)C(=S)NC(=O)c1ccccc1Br`, the inhibition is 6.85% (inactive).

Take `c1ccc2cc3[nH]c(CN4CCCCC4)nc3cc2c1`: the inhibition is 58.4% (active).

In the case of `Cc1cccc(NS(=O)(=O)c2ccc(C)c(C(=O)NCC(c3ccccc3)N(C)C)c2)c1` (stereo not drawn), the inhibition is -4.69% (inactive).

Regarding `Cc1ccc(NC(=O)COC(=O)CN2CCCCCC2=O)c(C)c1`, the inhibition was -4.24% (inactive).

Regarding `COCc1c(C(=O)OCC(=O)Nc2ccc(OC(F)F)cc2)oc2ccccc12`, the inhibition is -10.8% (inactive).

Turning to `CCOC(=O)C1CCCN(Cc2nc(N)nc(Nc3ccc(C)cc3)n2)C1` (stereo not drawn), the inhibition was 12.9% (inactive).

`Cc1ccc(S(=O)(=O)N(C)CC(=O)OCC(=O)Nc2ccccc2)cc1`: the inhibition is -5.35% (inactive).

Regarding `COc1ccc(CN2CCN(Cc3ccc(OC)c(OC)c3OC)CC2)cc1`, the inhibition was -16% (inactive).

With `CCN(CC(=O)NCc1cccs1)C(=O)/C=C/c1ccc(C)cc1`, the inhibition is 0.23% (inactive).

In the case of `CC1CCCCN1C(=O)CCS(=O)(=O)Cc1ccccc1` (stereo not drawn), the inhibition is 3.72% (inactive).

As for `CCO[C@H]1OC(C(=O)N2CCCCCCC2)=C[C@@H](c2ccc(C(F)(F)F)cc2)[C@@H]1CCCO`, the inhibition was 30.3% (active).

Turning to `COc1cccc(C(=O)NNC(=O)c2cccc(F)c2)c1`, the inhibition is 0.993% (inactive).

For the compound `NS(=O)(=O)c1ccc(-c2ccc(/C=C3\SC(=O)NC3=O)o2)cc1`, the inhibition was 47.3% (active).

For `COc1ccc([N+](=O)[O-])cc1N(CC(O)Cn1nnc2ccccc21)S(=O)(=O)c1ccc(C)cc1` (stereo not drawn), the inhibition is 12.1% (inactive).

As for `CCn1nc(C(=O)NNC(=O)C2CSC3(C)CCC(=O)N23)c2ccccc2c1=O` (stereo not drawn), the inhibition was -19.4% (inactive).

Regarding `CCOC(=O)CSc1nnc(-c2ccco2)n1C`, the inhibition was 25.3% (inactive).

As for `CCCCN(C(=O)c1ccc2ccccc2c1)c1c(N)n(CCCC)c(=O)[nH]c1=O`, the inhibition was -22.6% (inactive).

Take `CCC(C)NC(=O)c1ccc(NC(=O)CC2SC(N3CCCCC3)=NC2=O)cc1` (stereo not drawn): the inhibition is -4.54% (inactive).

`CN(C(=O)CSc1nnc(-c2ccc3c(c2)OCO3)o1)C1CCS(=O)(=O)C1` (stereo not drawn): the inhibition is 8.68% (inactive).

In the case of `CC(OC(=O)c1ccc(S(=O)(=O)N2CCOCC2)cc1)c1ccccc1` (stereo not drawn), the inhibition was -6.07% (inactive).

In the case of `O=C(c1ccco1)N1CCN(CCOc2ccccc2)CC1`, the inhibition was 61.7% (active).

Consider `Cc1ccc(C)c(OCC(=O)N2CCN(C(=O)c3ccco3)CC2)c1`, for which the inhibition was -1.29% (inactive).

Consider `COc1ccc(NC(=O)NC2CC3CCCC(C2)N3Cc2ccccc2)cc1` (stereo not drawn), for which the inhibition is 46% (active).

In the case of `Cc1cc(OCCCN2CCN(Cc3ccccc3)CC2)ccc1[N+](=O)[O-]`, the inhibition is -14.3% (inactive).

Turning to `COc1cc(/C=C/C(=O)N2CCc3ccccc3C2)cc(OC)c1OC`, the inhibition was -15.7% (inactive).

Consider `COc1cc(C(C)=O)ccc1OC(C)C(=O)Nc1ccc(S(=O)(=O)N2CCCC2)cc1` (stereo not drawn), for which the inhibition is -10.1% (inactive).

As to `CC(C)N(C(=O)Cn1cc(SCC(=O)N2CCCC2)c2ccccc21)C(C)C`, the inhibition was 13.5% (inactive).

`Cc1cc(C(=O)Nc2ccc(C)c(S(=O)(=O)N3CCOCC3)c2)c2ccccc2n1`: the inhibition is 3.28% (inactive).

Consider `CC1CCN(c2ccc([N+](=O)[O-])c(SCCO)c2)CC1`, for which the inhibition was -11.8% (inactive).

On to `N#Cc1cccc(NC(=O)COC(=O)c2ccccc2C(=O)c2ccc(Cl)c([N+](=O)[O-])c2)c1`, for which the inhibition was 7.92% (inactive).

With `CNC(=O)NC(=O)C(C)N1CCN(C/C=C/c2ccccc2)CC1` (stereo not drawn), the inhibition is 33.5% (active).

Consider `Cc1nc2ccccc2c(=O)n1NC(=O)c1ccc(Cl)c([N+](=O)[O-])c1`, for which the inhibition is 11.3% (inactive).

As for `Cc1c(C)c2ccc(OCC(=O)N3CCC(C(=O)O)CC3)c(C)c2oc1=O`, the inhibition is 2.01% (inactive).

As to `COc1ccccc1C(=O)Nc1ccc(C)c(S(=O)(=O)N2CCCCC2)c1`, the inhibition is 9.57% (inactive).

For `COc1ccc(CC(=O)Nc2c3c(nn2-c2cccc(Cl)c2)CS(=O)C3)cc1` (stereo not drawn), the inhibition was -9.37% (inactive).

With `CCOc1ccc2oc(C(=O)N(CC)CC(=O)Nc3ccc(NC(C)=O)cc3)c(C)c2c1`, the inhibition is -21.5% (inactive).

Take `Cc1ccc(N2C(=O)C3C4C=CC(CC4)C3C2=O)cc1Br` (stereo not drawn): the inhibition is 54.9% (active).

As for `O=C(NCCCN1CCN(c2ccccc2F)CC1)C1CCC(=O)N1C1CCCCC1` (stereo not drawn), the inhibition is 55.7% (active).

For `O=S(=O)(Nc1cccc(-n2cnnn2)c1)c1cnc(Cl)c(Cl)c1`, the inhibition is 34.6% (active).

Take `CC(C)N(Cc1nnc(-c2ccccc2Br)o1)C(=O)c1cc(Cl)nc2ccccc12`: the inhibition was -0.847% (inactive).

As to `Cc1cc(-c2nnc(CCC(=O)NC(c3ccccc3)c3ccccc3)o2)no1`, the inhibition was 4.61% (inactive).

For the compound `CCN1CCCC1CNC(=O)c1cc2c(=O)n(C)c3ccccc3c2n1C` (stereo not drawn), the inhibition is -1.94% (inactive).

For the compound `COc1ccc(CNC(=O)C(=O)N2CCC3(CC2)OCCN3S(=O)(=O)c2ccc(C)cc2)cc1`, the inhibition was -3.99% (inactive).

For `CC(C)CCN1CCC(C)(NC(=O)c2ccccc2)C1=O` (stereo not drawn), the inhibition was 3.51% (inactive).

`O=[N+]([O-])c1ccccc1Nc1ccc(O)cc1`: the inhibition is 48.5% (active).

With `N/C(Cc1ccc([N+](=O)[O-])cc1)=N\OC(=O)C1CCCCC1`, the inhibition is 2.32% (inactive).

In the case of `Fc1ccccc1Cn1cnc(NC(=S)NCCc2ccccc2)n1`, the inhibition is 40.1% (active).

On to `CCn1c(=O)cc(OCC(=O)NCCCN2CCN(c3cccc(Cl)c3)CC2)c2ccccc21`, for which the inhibition was 78.9% (active).

Take `CCN(CC)c1ccc(NC(=O)CN2C(=O)NC3(CCc4ccccc43)C2=O)cc1` (stereo not drawn): the inhibition was 2.26% (inactive).

For `COc1ccc(C2=NN(C(=O)CSc3nnnn3C)C(c3ccco3)C2)cc1` (stereo not drawn), the inhibition is -18.6% (inactive).

Consider `Cc1csc2nc(COC(=O)c3cccc(N(C)C)c3)cc(=O)n12`, for which the inhibition was -21.3% (inactive).

For `CCCCc1ccc(NS(=O)(=O)c2cccc(C(=O)N3CCCN(C)CC3)c2)cc1`, the inhibition was 16.6% (inactive).

For the compound `Nc1nc(SC23CC4CC(CC(C4)C2)C3)ns1`, the inhibition is -8.79% (inactive).

In the case of `N#Cc1ccc(CN2CCN(CC(=O)Nc3ccccc3C(=O)NC3CC3)CC2)cc1`, the inhibition is 4.29% (inactive).

Consider `O=C(NCCN1CCN(Cc2ccccc2)CC1)c1cc2c(=O)[nH]c3ccccc3c2s1`, for which the inhibition was -24.6% (inactive).

As usually defined, the inhibition is the relative decrease from the control value, in per cent.
